Bioassay records (PubChem BioAssay)
Only some compounds are listed: those with a hit (about 19% of all), similar ones and a draw of the others.
HT1080NT lethal – kills 2HG-producing HT-1080-NT fibrosarcoma cells | HT-1080-NT fibrosarcoma viability, CellTiter-Glo ATP luminescence, 48 h | Potency, µM (titrated, usually from 46.1 µM), for inactives: top-dose activity, negative = less viability, most hits filed as cytotoxic | hit rate 1.6% among 360,000;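 also: NT is the 2HG producing partner of a matched IDH1 knockdown line; potency is read from the fitted curve at half-maximal effect; 0% = DMSO-treated cells and -100% = media-only wells without cells; nearly all actives have a fitted effect of over 55% in size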
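Toxicity toward the 2HG-producing NT line was scored as %Activity, normalised to DMSO and no-cell wells, from CellTiter-Glo luminescence after 48 hours' treatment.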
DT40 TDP1 CPT – DT40-hTDP1 cell growth loss with CPT | chicken DT40 Tdp1-/-;hTDP1 cells + 20 nM CPT, ATP luminescence, 48 h | Potency, µM (top dose mostly 46.2 µM), for inactives: at the highest dose activity change, negative = growth inhibition, actives largely listed as inhibitors | hit rate 12% among 420,000; also: potency is read from the fitted curve at half-maximal effect; nearly all actives have a fitted effect of over 55% in size
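Chicken DT40 Tdp1-/- cells complemented with human TDP1, 400 cells/well, exposed to compounds plus 20 nM camptothecin for at least 48 h at 37 C; viability read as ATP content by CellTiter-Glo luminescence.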
HT1080 IDH1KD tx – HT-1080 IDH1 knockdown cell toxicity (counter line) | AID 686971 | hit rate 2% among 360,000 | Potency, µM (top dose mostly 46.1 µM), without a hit: at the top dose activity, negative = toxicity, most hits filed as cytotoxic | HT-1080 IDH1 knockdown viability, ATP luminescence, 48 h;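 also: potency is read from the fitted curve at half-maximal effect; 0% = DMSO wells and -100% = cell-free medium wells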
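Luminescent ATP read-out (CellTiter-Glo, 10 min at room temperature) after 48 h compound exposure at 37 °C gave viability of IDH1-knockdown HT-1080 cells. Activity was normalised to DMSO and cell-free wells, then fitted as concentration-response curves.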
IL-1B inflam inh – inhibitors of inflammasome signaling (IL-1 beta secretion) | THP-1 LPS/ATP IL-1B secretion, AlphaLISA, 16 h; hits give low values | activity change, % at 57.5 µM | hit rate 4.7% among 360,000; in the data active = activity change below about -50%; inconclusive = mostly about -30% to -49%
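THP-1 cells pretreated 1 hr with compounds (up to 57.5 uM final), then stimulated with LPS (250 ng/mL final) plus ATP (1.25 mM final); secreted IL-1B measured by AlphaLISA after 16 hr, decreased signal indicating inhibition.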
TDP1 cell noCPT – qHTS for Inhibitors of human tyrosyl-DNA phosphodiesterase 1 (TDP1): qHTS in cells in absence of CPT; DT40 Tdp1-/- hTDP1 cells, no CPT, ATP luminescence, 48 h; Potency, µM (highest dose often 46.2 µM), inactives show top-dose activity change, negative = growth inhibition, actives largely listed as inhibitors; hit rate 15% among 420,000; also: potency is read from the fitted curve at half-maximal effect; nearly all actives have a fitted effect of over 55% in size
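DT40 Tdp1-/-;hTDP1 cells, no CPT (DMSO vehicle only), 400 cells/well; compounds pin-transferred; ≥48 hr, 37 °C; CellTiter-Glo 30 min RT dark, luminescence read.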
Starred values were filed as active, the others as inactive; ? = inconclusive; . = not tested or not shown. Unless noted, calls follow the shape of the dose curve; as a rule, active = well fitted curve in the direction sought with a large enough effect; inconclusive = small, poorly fitted or top-dose-only effect, or another doubt; inactive = no such curve, though single readings can be large; an effect the other way counts as inactive or inconclusive. Unless noted, % is scaled to controls: 0 for no effect and ±100 for the full control effect.

SMILES	HT1080NT lethal	DT40 TDP1 CPT	HT1080 IDH1KD tx	IL-1B inflam inh	TDP1 cell noCPT
CCOC(=O)c1[nH]c(C)c(CCC(=O)Nc2ccccc2C(=O)OC)c1C	.	13µM*	.	.	16.4µM*
CCOc1ccc(-n2c(SCC(=O)Nc3ccc(CC)cc3)nc3n[nH]c(C)c3c2=N)cc1	?	?	18.4µM*	-28.6	20.6µM*
O=C(c1cc2ccccc2o1)N1CCN(S(=O)(=O)/C=C/c2ccccc2)CC1	-15.1%	?	-9.1%	-14.2	?
CC(C)(CO)CNC(=O)CCc1nnc(-c2ccc(-c3ccccc3)cc2)o1	10.8%	?	-10.7%	-6.9	20.6µM*
NC(=O)c1ccsc1NC(=O)c1ccc2c(c1)CCCC2	?	14.6µM*	?	-55.3*	?
C[C@@H]1CN([C@@H](C)CO)C(=O)CCCn2nncc2CO[C@@H]1CN(C)S(=O)(=O)c1ccc(Oc2ccccc2)nc1	-1.1%	?	7.2%	?	?
CC(C)Oc1ccc(CNC(=O)c2ccc3nc(Cc4ccccc4)oc3c2)cc1	.	?	.	.	-28.3%
Cc1ccc(NC(=O)C(c2ccc(Cl)cc2Cl)N2CCCC2)cc1 (configuration not stated)	-15.2%	23.1µM*	-16.0%	-14.4	14.6µM*
CCOc1cc(C(c2c(C)[nH]n(-c3ccccc3)c2=O)c2c(C)[nH]n(-c3ccccc3)c2=O)ccc1O	.	?	.	.	5.17µM*
COc1cc2nc(N3CCN(C(=O)OCc4ccccc4)[C@H](C(=O)NC(C)(C)C)C3)nc(N)c2cc1OC	18.4µM*	?	?	-18.7	-84.5%
Cc1c(C(=O)N2CCC(C)(C(=O)NS(=O)(=O)C3CC3)C2)oc2ccccc12 (configuration not stated)	17.3%	?	2.5%	19.6	0.1%
CCC(Sc1nc2n[nH]c(C)c2c(=N)n1-c1ccc(Br)cc1)C(=O)N(CC)CC (configuration not stated)	.	18.4µM*	.	.	14.6µM*
O=C(CCN1CCCCC1)NCC1OCCc2ccccc21 (configuration not stated)	0.6%	-15.0%	-1.9%	-16.9	-6.5%
COc1ccccc1C1(O)C(=O)Nc2ccc(C)cc21 (configuration not stated)	0.0%	24.3%	2.5%	2.7	-11.0%
COCCNC(=O)Cn1nc(-c2ccc(C)cc2)ccc1=O	0.2%	3.1%	-1.7%	-14.1	-6.4%
Cn1cc([N+](=O)[O-])c(C(=O)Nc2ccn(C34CC5CC(CC(C5)C3)C4)n2)n1	?	-27.4%	?	-12.8	?
O=C(Nc1ccc(Cl)cc1)C1Cc2c(-c3ccc(Cl)cc3)ccnc2O1 (configuration not stated)	?	23.1µM*	?	-10.7	20.6µM*
NC(=O)c1ccsc1NC(=O)c1cccs1	-16.7%	2.7%	-14.5%	-9.2	-2.3%
CC1CCc2[nH]c3ccc(C(=O)N(C)CC(=O)Nc4ccccc4Br)cc3c2C1 (configuration not stated)	-19.6%	?	?	-74.4*	11.6µM*
Cc1ccccc1NC(=O)c1nnn(-c2ccc3c(c2)OCCO3)c1N	-21.0%	0.9%	-0.3%	-64.8*	?
COc1cccc(/C=N/N(C)C2=NS(=O)(=O)c3ccccc32)c1O	9.8%	?	0.2%	-5.8	-23.7%
CCOc1ccc2nc3cc(N=Nc4ccc(N)nc4N)ccc3c(N)c2c1	7.7%	5.8µM*	18.9%	37.5	2.59µM*
Cc1cc(C(O)c2ncc(-c3ccc(Oc4ccccc4)cc3)[nH]2)ccc1F (configuration not stated)	18.4µM*	18.4µM*	10.3µM*	-52.6*	?
COc1ccc(C(=O)N2CCN(S(=O)(=O)c3ccc4c(c3)OCCO4)CC2)cc1OC	-2.5%	-24.7%	-9.6%	-25.9	-16.6%
CCCC(=O)Nc1ccc2nc(SCc3ccc(C)cc3)sc2c1	.	-1.8%	.	.	?
SMILES	HT1080NT lethal	DT40 TDP1 CPT	HT1080 IDH1KD tx	IL-1B inflam inh	TDP1 cell noCPT
O=C(O)/C=C/c1cnn(-c2ccccc2)c1	-16.8%	1.6%	-9.9%	23.2	-7.0%
Cc1ccccc1NC(=S)NC(NC(=O)c1ccccc1C)C(Cl)(Cl)Cl (configuration not stated)	-20.7%	?	-14.9%	-11.6	20.6µM*
O=C(c1ccc2c(c1)CCN2S(=O)(=O)c1ccccc1)N1CCN(c2ccc(F)cc2)CC1	-18.0%	23.1µM*	-14.2%	-19.8	14.6µM*
CCOc1ccc2[nH]c3c(NCCC(C)C)ncnc3c2c1	?	25.9µM*	?	-68.2*	18.4µM*
CCOc1ccccc1NC(=O)c1c(NCc2ccc(C)o2)sc2c1CCCCC2	.	4.61µM*	.	.	2.91µM*
O=C(Nc1ccc(Br)cc1)c1cccc(C(=O)Nc2ccc(Br)cc2)c1	.	?	.	.	20.6µM*
O=C(c1cc(C2CC2)nn1-c1ccccc1)N1CCN(c2ccccc2O)CC1	12.3%	?	19.3%	?	16.4µM*
CCC(C)Oc1nc2c(c(=O)n(C)c(=O)n2C)n1C (configuration not stated)	5.4%	-5.3%	4.1%	30.6	-20.0%
Nc1ccc2c(c1)N1CCN=C1S2	-1.9%	-24.8%	-9.0%	-1.7	-23.9%
CCCCN(C)CCNC(=O)Cn1ncc2c([nH]c3ccccc32)c1=O	.	0.7%	.	.	0.5%
CC1(C(=O)NS(=O)(=O)C2CC2)CCCN(C(=O)c2cccs2)C1 (configuration not stated)	29.5%	5.17µM*	4.4%	37.0	6.51µM*
Cc1ccc(S(=O)(=O)N2CCC(C(=O)N3CCCC(C(F)(F)F)C3)CC2)cc1C (configuration not stated)	0.4%	?	0.1%	-9.7	-26.1%
N/C(CSc1ccc(Cl)cc1)=N\NC(=O)c1ccncc1	0.2%	-2.6%	5.1%	47.7	?
Cc1ccc(-c2nnc(N3CCN(S(C)(=O)=O)CC3)c3ccccc23)cc1	-2.5%	-15.5%	2.8%	-58.8*	-29.9%
Cc1cc(C)cc(C(O)c2ncc(-c3ccc(F)cc3)[nH]2)c1 (configuration not stated)	-25.8%	?	-18.7%	2.1	?
O=C(CN1C(=O)c2ccccc2S1(=O)=O)Nc1ccon1	1.0%	3.5%	1.8%	-25.2	-4.7%
O=C(CCc1nc(-c2ccccc2)no1)NCc1ccccc1CN1CCOCC1	0.3%	?	4.3%	37.5	?
Cc1cc(C)c(C)c(S(=O)(=O)N2CCC(C(=O)NNC(=O)c3ccccc3O)CC2)c1C	-21.4%	?	?	30.9	16.4µM*
